Data: PubChem BioAssay (NCATS)
Records with an inconclusive call do not appear. Activity calls are given as the source filed them. The call rests on the fitted dose curve; in most records, active means well fitted curve in the direction sought with a large enough effect; inconclusive means small, poorly fitted or top-dose-only effect, or another doubt; inactive means no such curve, though single readings can be large; an effect the other way counts as inactive or inconclusive.

Tests used:
[1] = qHTS for Activators of p53 Stress Response Pathway screened against the NCATS CANVASS Library (AID 1347388)
Procedure, shortened: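 Beta-lactamase reporter driven by p53 response elements in HCT-116 cells, read as the 460 nm/530 nm emission ratio after CCF4 loading, following 16 h of exposure to an 11-point series. Cell viability was measured in the same wells by CellTiter-Glo luminescence.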

[2] = qHTS assay for small molecule disruptors of mitochondrial membrane potential screened against the NCATS CANVASS Library (AID 1347389)
Procedure, shortened: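 HepG2 cells (2,000/well) plated overnight, then exposed to compounds in 11-point qHTS series for 1 h at 37C before 30 min Mito-MPS dye; depolarization read as fall in red aggregate (590 nm) to green monomer (535 nm) fluorescence.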

[3] = Secretion counterscreen for inhibitors of the SERCaMP assay screened against the NCATS CANVASS Library (AID 1347390)
Procedure, shortened: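 SH-SY5Y cells expressing constitutively secreted GLuc, 1000 cells/well, attached 4 h at 37C, then exposed to compounds (0.001 - 77 uM, 11-pnt series) for 20 h. Coelenterazine added; luminescence read to flag secretory-pathway interferers.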

[4] = qHTS for activators of Nrf2/ARE signaling pathway screened against the NCATS CANVASS Library (AID 1347391)
From the text: (§1) Natural products and their derivatives continue to be wellsprings of nascent therapeutic potential. However, many laboratories have limited resources for biological evaluation, leaving their previously isolated or synthesized compounds largely or completely untested. To address this issue, the Canvass library of natural products was assembled (https://tripod.nih.gov/canvass), in collaboration with academic and industry researchers, for quantitative high-throughput screening (qHTS) across a diverse set of cell-based and biochemical assays. The pure (>85% purity by liquid chromatography/mass spectrometry [LC/MS]) Canvass library of 346 natural products were submitted by 45 academic laboratories and companies around the world. […] The library was formatted into 1536-well plates and evaluated in 50 qHTS (in an 11-pnt concentration series) bioassays with broad scope of disease-relevant mechanisms. The resulting data set from 50 different assays was then systematically analyzed to identify overall trends and specific natural products with interesting biological activities. […]
Nrf2/ARE-screen assay protocol: 1. […] Fluorescence readout was obtained using the Envision plate reader (PerkinElmer) using a 405 nm excitation and 460 nm and 530 nm emission filters. […] Luminescence was measured using the ViewLux plate reader with clear emission filter and 2x binning, 1 sec exposure settings.

[5] = qHTS for activators of dead-cell proteases activity screened against the NCATS CANVASS Library (AID 1347392)
Procedure, shortened: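 Compounds are pin-transferred onto attached HepG2 cells, giving 11 final concentrations. After 5 h at 37C, AAF-aminoluciferin reagent is added and luminescence is recorded at room temperature.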

[6] = qHTS for inhibitors of ER calcium dysfunction: SERCaMP assay screened against the NCATS CANVASS Library (AID 1347393); settings: SH-SY5Y GLuc-SERCaMP (Gaussia luciferase released on ER calcium loss) secretion, thapsigargin, luminescence
Procedure, shortened: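 Thapsigargin-induced ER calcium depletion drives GLuc-SERCaMP secretion from SH-SY5Y cells; compounds given 16 h beforehand were scored by lowered coelenterazine luminescence after 4 h challenge.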

[7] = Vero-766 cells viability qHTS against the NCATS CANVASS Library: Counterscreen for Zika virus inhibition assay (AID 1347394)
From the text: Natural products and their derivatives continue to be wellsprings of nascent therapeutic potential. However, many laboratories have limited resources for biological evaluation, leaving their previously isolated or synthesized compounds largely or completely untested. To address this issue, the Canvass library of natural products was assembled (https://tripod.nih.gov/canvass), in collaboration with academic and industry researchers, for quantitative high-throughput screening (qHTS) across a diverse set of cell-based and biochemical assays. The pure (>85% purity by liquid chromatography/mass spectrometry [LC/MS]) Canvass library of 346 natural products were submitted by 45 academic laboratories and companies around the world. […] The library was formatted into 1536-well plates and evaluated in 50 qHTS (in an 11-pnt concentration series) bioassays with broad scope of disease-relevant mechanisms. The resulting data set from 50 different assays was then systematically analyzed to identify overall trends and specific natural products with interesting biological activities. […] A decrease in the luminescence signal is caused by cytotoxic compounds. […]
Zika-counterscreen assay protocol: 1. […] Luminescence signal was obtained via the ViewLux plate reader (Perkin Elmer) using the clear emission filter and 1x binning, 2 seconds exposure settings.

[8] = qHTS for inhibitors of Wild type Zika virus screened against the NCATS CANVASS Library (AID 1347396)
From the text: as §1, with “assays.” for “assays. The pure (>85% purity by liquid chromatography/mass spectrometry [LC/MS]) Canvass library of 346 natural products were submitted by 45 academic laboratories and companies around the world.”
Zika virus infection assay protocol: 1. […] In a biosafety cabinet, the desired MOI Zika virus was calculated and 2 uL of 2.5x Zika virus was dispensed into columns 1, 2 and 5 - 48 using the Multidrop Combi dispenser. […] Luminescence signal was obtained via the ViewLux plate reader (Perkin Elmer) using the clear emission filter and 1x binning, 2 seconds exposure settings.

[9] = Viability qHTS for inhibitors of the SERCaMP assay screened against the NCATS CANVASS Library (AID 1347400)
Procedure, shortened: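 SH-SY5Y-GLuc SERCaMP MJH297-derived cells, 1000/well, plated 4 h, then exposed to compounds in an 11-point qHTS series for 48 h at 37C. Viability read as CellTiter-Glo luminescence.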

[10] = Redox Reaction Profiling qHTS: Assay Interference Panel against the NCATS CANVASS Library (AID 1347401)
Procedure, shortened: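 Cell-free redox surrogate: 5 uM resazurin + 200 uM DTT, 50 mM HEPES pH 7.3/50 mM NaCl; cpds pinned, 11-pt qHTS; Ex525/Em598 read t0 and t=15 min, dark.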

Measured: Potency

O=C1C[C@@H]2OCC=C3CN4CC[C@]56c7ccccc7N1[C@H]5[C@H]2[C@H]3C[C@H]46
active: [6] 59.6 µM
inactive: [1] | [2] | [3] | [4] | [5] | [7] | [8] | [9]

COc1ccc2[nH]cc(CCN)c2c1
inactive: [1] | [2] | [3] | [4] | [5] | [7] | [8] | [10]
